Screens (PubChem BioAssay)
BCR signal inh – chronic active BCR signaling inhibition. AID 493014. Potency, µM (doses to about 46.1 µM), inactives show at the highest dose activity change, negative = inhibition, most hits filed as inhibitors. 340,000 compounds, 0.05% hits. ABC-DLBCL IkBa-CBG/CBR reporter, luminescence ratio, 4 h; active means well fitted inhibition curve with a large enough effect in the signal ratio, with a control signal flat, not every such curve was filed as active; inconclusive means small, poorly fitted or top-dose-only effect, or effect the other way, or a change in a side signal; the % refers to the signal ratio;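 further: plate controls were basal doxycycline-induced cells for no effect and cells given 10 µM MG132 for full effect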
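Concentration-response series (up to 46 uM) were applied to TMD8 dual-reporter cells for 4 h at 37C with doxycycline. Green/red ratio, after filter-overlap correction, defined %Activity; red signal alone was normalised to basal cells and zero luminescence.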
Tb PFK inh-1 – inhibitors of T. brucei phosphofructokinase. T. brucei PFK, ADP-Glo luminescence. AID 485367. 330,000 compounds, 0.17% hits. Potency, µM (series often up to 57.5 µM), for the others: top-dose activity, negative = inhibition, usual class: inhibitors. O15648;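 further: 0% = uninhibited 1x PFK enzyme wells and -100% = no-enzyme wells; nearly all actives have a fitted effect of over 60% in size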
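1.25 nM PFK with 0.5 mM F6P and 0.1 mM ATP in 0.1 M TEA pH 8.0, 5 mM MgCl2, incubated 45 min at room temperature; ADP measured by ADP-Glo luminescence; compounds titrated up to 57 uM.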
RGS4 inhibitor – inhibitors of human regulator of G protein signaling 4. Transcreener GDP fluorescence polarization, RGS4-accelerated GTP hydrolysis. Potency, µM (highest dose often 114 µM), for inactives: top-dose activity change, negative = inhibition, most hits filed as inhibitors. 390,000 compounds, 0.039% hits; further: on the % scale 0 is the no-effect control and ±100 the full control effect; nearly all actives have a fitted effect of over 75% in size
Target sequence (P49798 whole entry, looked up): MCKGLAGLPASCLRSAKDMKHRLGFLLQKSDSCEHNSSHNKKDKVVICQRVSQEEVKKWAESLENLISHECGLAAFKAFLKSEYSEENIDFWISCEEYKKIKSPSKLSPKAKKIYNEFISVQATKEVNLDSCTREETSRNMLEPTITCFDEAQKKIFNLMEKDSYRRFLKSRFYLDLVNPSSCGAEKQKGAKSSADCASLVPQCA
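MLSMR compounds (23 nl, pin-transferred) preincubated 10 min at room temperature with a 500nM (2x) first reagent, then RGS4 at 900nM (2x) plus Transcreener GDP mix added; fluorescence polarization (620/688 nm) read before and after 90 min at 30 °C.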
Tb PGK inh – inhibitors of T. brucei phosphoglycerate kinase; Potency, µM (doses to about 57.5 µM), for the others: at the top dose activity change, negative = inhibition, actives largely listed as inhibitors; PGK/GAPDH coupled, Kinase-Glo luminescence, 60 min; AID 602233; 380,000 compounds, 0.043% hits; further: on the % scale 0 is the no-effect control and ±100 the full control effect; nearly all actives have a fitted effect of over 60% in size
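Luminescent ATP detection (Kinase-Glo Plus) follows a 60-minute room-temperature incubation, with wells lacking PGK as controls. Buffer: 100 mM TEA (pH 7.6), 5 mM MgCl2, 0.01% Tween-20. Coupling enzyme GAPDH (100 nM final) supplies unstable 1,3-BPG in-well.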
USP2a inh – inhibitors of human ubiquitin-specific protease USP2a | O75604 | USP2 core, Ub-CHOP2 coupled fluorogenic reporter, 485/531 | Potency, µM (top dose mostly 38.3 µM), for inactives: top-dose activity change, negative = inhibition, most hits filed as inhibitors | 330,000 compounds, 0.01% hits;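 further: plate controls were DMSO wells for no effect and full inhibition by NEM control for full effect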
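Deubiquitinase activity read as fluorescence (485/531 nm) after Ub-CHOP2 cleavage activates the enterokinase reporter on its substrate; USP2 core 10nM, Ub-CHOP2 and substrate 25nM each, 30min compound preincubation then 60min RT; data normalized to NEM, curves fitted.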
Tb PFK KinaseGlo – inhibits T. brucei PFK measured by ATP depletion | shares compounds with Tb PFK inh-1 | Tb PFK enzyme, ATP depletion, Kinase-Glo Plus luminescence | Potency, µM (series often up to 57.5 µM), without a hit: at the highest dose inhibition | 1,100 compounds, 47% hits; calls by dose curve; further: nearly all actives have a fitted effect of over 60% in size
Tb PFK inh-2 – validation of T. brucei phosphofructokinase inhibitors | shares compounds with Tb PFK inh-1 | purified T. brucei PFK, ADP-Glo luminescence, 45 min | Potency, µM (highest dose often 57.5 µM), for the others: at the top dose activity change, negative = inhibition, hits mostly inhibitors | 1,100 compounds, 41% hits | AID 504637;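 further: plate controls were full PFK enzyme control for no effect and no enzyme control for full effect; nearly all actives have a fitted effect of over 60% in size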
* = called active by the depositor; i = inactive; ? = inconclusive; · = no result shown; [ ] = dose if it differs, or a comment. Compounds with a hit are over-represented: about 0.25% of the library has one in this group of screens. Unless noted, the call rests on the fitted dose curve; in most records, active means well fitted curve in the direction sought with a large enough effect; inconclusive means small, poorly fitted or top-dose-only effect, or another doubt; inactive means no such curve, though single readings can be large; an effect the other way counts as inactive or inconclusive. Potency means the concentration at half of the fitted maximal effect.

SMILES | BCR signal inh | Tb PFK inh-1 | RGS4 inhibitor | Tb PGK inh | USP2a inh | Tb PFK KinaseGlo | Tb PFK inh-2
O=C1OC(/C(=C\Nc2ccc(F)cc2F)[N+](=O)[O-])c2ccccc21 (stereo not drawn) | 7.3% | ? | ? | 4.7% | 0.8% | 3.4% | -1.0%
O=C(Cc1ccc(Cl)cc1)N/N=C/c1cccc(O)c1 | -14.9% | 9.53µM* | -6.6% | i | 1.9% | 10.7µM* | 12µM*
CCOc1ccc(-n2c(=O)c3c(C)c(C)sc3n(CC(=O)N3CCC(C)CC3)c2=O)cc1 | · | · | 15.4% | · | · | · | ·
Cc1nc2nc(NC(=O)c3ccc(C(C)(C)C)cc3)[nH]n2c(=O)c1C | · | · | 4.1% | -12.8% | · | · | ·
Cc1o[nH]c(=O)c1CCC(N)C(=O)O (stereo not drawn) | · | · | -190.0%[56.9 µM] | · | · | · | ·
COc1ccc(N=C2S/C(=C\c3ccc(OCC(=O)O)cc3)C(=O)N2CCc2c[nH]c3ccccc23)cc1 | 0.7% | 1.07µM* | -51.2% | -15.5% | -12.7% | ? | ?
COc1cc(OC)cc(C(=O)OCC(=O)NCc2ccco2)c1 | ? | 15.1µM* | 24.2% | -15.4% | -0.1% | ? | ?
Cc1cc(C)c2c(n1)SCCN2C(=O)Nc1ccc(C(=O)Nc2ccc(C(C)C)cc2)cc1 | · | · | 25.9% | 5.6% | · | · | ·
Cc1ccc(Cc2cnc(NC(=O)CN3CCOCC3)s2)cc1Cl | -10.6% | ? | -1.5% | 2.7% | 0.8% | 23.9µM* | 30.1µM*
FC(F)(F)c1cccc(NC(=S)Nc2ccc(Cl)c(Cl)c2)c1 | 22.2% | 9.53µM* | 9.0% | -1.2% | 0.3% | ? | ?
O=C(Cn1sc2ccccc2c1=O)Nc1ccc(Cl)cc1 | · | · | · | 0.6% | · | · | ·
Cc1cc(Nc2ccccc2Cl)n2nc(-c3ccco3)nc2n1 | · | · | -12.3% | -1.5% | · | · | ·
CCCC[C@H]1C2=C3[C@@H](CC(C(=O)OC)=C[C@@H](C(=O)OC)[C@H]3C(C)(C)C2=O)n2c(=O)n(C)c(=O)n21 | · | · | -3.1% | · | · | · | ·
O=C(Cc1ccccc1)NCC(=O)OCC(=O)c1cccc2ccccc12 | · | · | 8.6% | · | · | · | ·
COc1cc2c(cc1OC)C(c1ccc(Cl)cc1)N(c1cccc(C#N)c1)C(=O)C2 (stereo not drawn) | · | · | -6.9% | 3.7% | · | · | ·
CCOC(=O)Cn1c(=O)oc2cc(S(=O)(=O)N3CCN(c4ccc(Cl)cc4)CC3)ccc21 | · | · | -6.5% | 1.7% | · | · | ·
O=C1OC(Nc2ccc(F)c([N+](=O)[O-])c2)c2ccccc21 (stereo not drawn) | 0.7% | 15.1µM* | 1.2% | -8.1% | 1.7% | 21.3µM* | ?
O=C(OCc1ccc(Cl)c(Cl)c1)c1ccc[nH]1 | -3.5% | ? | -2.2% | -1.7% | 1.1% | 23.9µM* | 21.3µM*
Cc1ccc(Nc2nc(NCc3ccco3)nc3nccnc23)cc1C | · | · | 11.1% | · | · | · | ·
O=C(CCCCCN1CCN(c2ccccc2-c2ccccc2)CC1)NC1CCCc2ccccc21 (stereo not drawn) | · | · | 12.7%[56.9 µM] | · | · | · | ·
Cc1ccc2[nH]c(=O)c(CN(CCO)Cc3nnnn3Cc3ccccc3)cc2c1 | · | · | 8.8% | · | · | · | ·
N#Cc1cccc2c1-c1ccccc1/C2=N/NC(N)=O | 4.8% | 8.9% | -1.9% | i | 2.1% | · | ·
CCOc1cc(C(=O)OCc2ccc([N+](=O)[O-])cc2)ccc1OCC(=O)N1CCOCC1 | -0.3% | ? | -10.6% | i | 0.7% | 15.1µM* | 26.9µM*
CN(C)CCn1nnnc1SCC1=C(C(=O)O)N2C(=O)[C@@H](NC(=O)Cc3csc(N)n3)[C@H]2SC1 | 5.2% | 12µM* | -48.6% | -6.0% | 5.7% | 5.7% | -7.0%
